We go through 11 compounds from PubChem BioAssay (EPA / NIEHS).

Assay [1] in a line: TOX21_p53_BLA_p2_viability: Viability Assessment in the Tox21 HCT-116 p53 Agonism Beta-lactamase Assay, Phase 2 (AID 2283591).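 Note: actives lower the ATP signal meaning cytotoxicity.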 The method in brief:
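Cytotoxicity readout: CellTiter-Glo ATP luminescence, 30 min at room temperature, after the beta-lactamase read. Cells were HCT116 exposed 16 h at 37C to compounds pin-transferred at 217-fold dilution from DMSO stocks.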

The target of assay [2] is Cellular tumor antigen p53 (Homo sapiens) (UniProt P04637). In words: TOX21_p53_BLA_p2_ratio: Tox21 HCT-116 p53 Agonism Beta-lactamase Assay, Ratio, Phase 2 (AID 2283592). The essentials:
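Read-out is the blue/green (460/530 nm, 405 nm excitation) ratio after 2 h CCF4-AM loading, fitted as gain versus DMSO. Compounds, pinned at 217-fold dilution from DMSO stocks, stayed 16 h on HCT-116 beta-lactamase reporter cells seeded 5 h earlier.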

The nature of assay [3]: TOX21_p53_BLA_p3_viability: Viability Assessment in the Tox21 HCT-116 p53 Agonism Beta-lactamase Assay, Phase 3 (AID 2283593).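 Note: cells exposed to compound for 16 h before reading.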 The method in brief:
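Cellular ATP was quantified by CellTiter-Glo luminescence, read after 30 min at room temperature. Beforehand, HCT116 cells (4000/well) received compound 5 h post-seeding, 217-fold diluted from DMSO, then incubated 16 h at 37C.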

Assay [4] has as its target Cellular tumor antigen p53 (Homo sapiens) (UniProt P04637). In words: TOX21_p53_BLA_p3_ratio: Tox21 HCT-116 p53 Agonism Beta-lactamase Assay, Ratio, Phase 3 (AID 2283596). The method in brief:
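Cells were seeded at 4000/well, rested 5 h at 37C, then dosed with DMSO compound solutions (217-fold dilution) for 16 h. CCF4-AM substrate was loaded for 2 h at room temperature, and the 460/530 nm emission ratio was fitted for gain of signal versus DMSO.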

Assay [5] is described as follows: TOX21_p53_BLA_p4_viability: Viability Assessment in the Tox21 HCT-116 p53 Agonism Beta-lactamase Assay, Phase 4 (AID 2283597).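 Note: hits lower the luminescence signal meaning cytotoxicity.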 The method in brief: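 Cytotoxicity as reduced cellular ATP (CellTiter-Glo luminescence, 30 min room temperature), measured in the same wells following the CCF4 FRET p53 reading. Human HCT-116 cells received compounds in DMSO (217-fold dilution) for 16 h.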

The target of assay [6] is Cellular tumor antigen p53 (Homo sapiens) (UniProt P04637). In words: TOX21_p53_BLA_p5_ratio: Tox21 HCT-116 p53 Agonism Beta-lactamase Assay, Ratio, Phase 5 (AID 2283599). The method in brief:
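Beta-lactamase reporter ratio (blue 460 nm over green 530 nm, 405 nm excitation) after 2 h CCF4-AM loading, in HCT-116 cells exposed 16 h at 37 C to compounds pinned at 217-fold dilution. Increases relative to DMSO baseline scored.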

Assay [7] in a line: TOX21_p53_BLA_p5_viability: Viability Assessment in the Tox21 HCT-116 p53 Agonism Beta-lactamase Assay, Phase 5 (AID 2283600). The essentials: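 Viability came from CellTiter-Glo ATP luminescence, read after 30 min at room temperature. Before this, HCT-116 p53-bla cells (4000/well) had 16 hours of compound exposure at 37C, with DMSO stocks diluted 217-fold on transfer.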
Assay [8] concerns the target Cellular tumor antigen p53 (Homo sapiens) (UniProt P04637). Nature of the assay: TOX21_p53_BLA_p4_ratio: Tox21 HCT-116 p53 Agonism Beta-lactamase Assay, Ratio, Phase 4 (AID 2283601). The method in brief:
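Signal is the blue/green (460nm/530nm) ratio of cleaved versus uncleaved CCF4-AM substrate, read after 2 h substrate loading. Cells were HCT116 carrying the p53-responsive beta-lactamase reporter, dosed 16 h at 37C, 5% CO2; CellTiter-Glo measured in parallel.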

Assay [9] has as its target PGR (gene 5241) (UniProt P06401). In words: TOX21_PR_BLA_Followup_Antagonist_ratio: Tox21 HEK293 Progesterone Receptor (PR) Antagonism Beta-lactamase Follow-Up Assay, Ratio (AID 2283934).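 Note: PR-UAS-bla HEK293T cells stimulated with 1 nM R5020 agonist for 16 hr.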 The essentials: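 Readout is the blue/green (ch2/ch1) substrate cleavage ratio after 2 hours at room temperature, following 16 hr co-treatment of PR-bla HEK293T cells with compound and 1nM promegestone. Multiplexed CellTiter-Glo viability flags cytotoxicity; DMSO baseline.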

Assay [10] is described as follows: TOX21_PR_BLA_Followup_Agonist_viability: Viability Assessment in the Tox21 HEK293 Progesterone Receptor (PR) Agonism Beta-lactamase Follow-Up Assay (AID 2283935).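 Note: signal loss means lower viability so actives are cytotoxic.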 The essentials:
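Run multiplexed with the beta-lactamase FRET read, this endpoint measures ATP by CellTiter-Glo luminescence (30 min, room temperature). PR-UAS-bla HEK293T cells received compound 6 hr after plating and were then incubated 16 hr at 37C in 2% stripped serum.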

Assay [11] can be described thus: TOX21_PR_BLA_Followup_Antagonist_viability: Viability Assessment in the Tox21 HEK293 Progesterone Receptor (PR) Antagonism Beta-lactamase Follow-Up Assay (AID 2283936).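 Note: cells exposed to compound with R5020 agonist for 16 h; hits lower the luminescence signal meaning cytotoxicity.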 The method in brief: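 PR-UAS-bla HEK293T cells in medium with 2% charcoal-stripped FBS were treated with compounds plus R5020 for 16 hr at 37C. After the beta-lactamase read, CellTiter-Glo was added to the same wells and luminescence read after 30 min at room temperature.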

In assay [12] the target is PGR (gene 5241) (UniProt P06401). In words: TOX21_PR_LUC_Followup_Agonist: Tox21 HEK293 Progesterone Receptor (PR) Agonism Luciferase Follow-Up Assay (AID 2283937; active = hit-call score of the fitted dose curve at least 0.9, where 1 is the maximum; inactive = score below 0.9). The essentials:
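Agonism scored as luciferase induction over DMSO, read by ONE-Glo after 30 min at RT. Compounds were incubated 16 h at 37C on HEK293-PR-A-luc cells (3,000/well, pre-plated 5 h) previously grown 5 days in charcoal-stripped serum.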

The target is the same in assay [13]. In words: TOX21_PR_LUC_Followup_Antagonist: Tox21 HEK293 Progesterone Receptor (PR) Antagonism Luciferase Follow-Up Assay (AID 2283938).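 Note: curve fitted upward as signal gain over DMSO baseline despite antagonist label.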 The method in brief: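 Luminescence from ONE-Glo was measured 30 min after reagent addition, following 16 h exposure of HEK293-PR-A-luc cells (3,000/well, plated 5 h earlier) to DMSO-dissolved compounds at 37C; DMSO served as baseline.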

Assay [14] is described as follows: TOX21_PR_LUC_Followup_Agonist_viability: Viability Assessment in the Tox21 HEK293 Progesterone Receptor (PR) Agonism Luciferase Follow-Up Assay (AID 2283941).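 Note: loss of signal means cytotoxicity so actives lower viability.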 The essentials:
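Cytotoxicity counter-readout in the PR-A luciferase reporter line HEK293, with 16 h compound exposure at 37C after cells were cultured in charcoal-stripped serum. Cellular ATP quantified by CellTiter-Glo luminescence.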

Results filed as inconclusive are left out. Active and inactive are the calls of the source. Rule for the calls, unless noted: active = hit-call score of the fitted dose curve at least 0.9, where 1 is the maximum; inconclusive = response in the unintended direction; inactive = score below 0.9.

Sequence of PGR (gene 5241) (P06401 whole entry, looked up): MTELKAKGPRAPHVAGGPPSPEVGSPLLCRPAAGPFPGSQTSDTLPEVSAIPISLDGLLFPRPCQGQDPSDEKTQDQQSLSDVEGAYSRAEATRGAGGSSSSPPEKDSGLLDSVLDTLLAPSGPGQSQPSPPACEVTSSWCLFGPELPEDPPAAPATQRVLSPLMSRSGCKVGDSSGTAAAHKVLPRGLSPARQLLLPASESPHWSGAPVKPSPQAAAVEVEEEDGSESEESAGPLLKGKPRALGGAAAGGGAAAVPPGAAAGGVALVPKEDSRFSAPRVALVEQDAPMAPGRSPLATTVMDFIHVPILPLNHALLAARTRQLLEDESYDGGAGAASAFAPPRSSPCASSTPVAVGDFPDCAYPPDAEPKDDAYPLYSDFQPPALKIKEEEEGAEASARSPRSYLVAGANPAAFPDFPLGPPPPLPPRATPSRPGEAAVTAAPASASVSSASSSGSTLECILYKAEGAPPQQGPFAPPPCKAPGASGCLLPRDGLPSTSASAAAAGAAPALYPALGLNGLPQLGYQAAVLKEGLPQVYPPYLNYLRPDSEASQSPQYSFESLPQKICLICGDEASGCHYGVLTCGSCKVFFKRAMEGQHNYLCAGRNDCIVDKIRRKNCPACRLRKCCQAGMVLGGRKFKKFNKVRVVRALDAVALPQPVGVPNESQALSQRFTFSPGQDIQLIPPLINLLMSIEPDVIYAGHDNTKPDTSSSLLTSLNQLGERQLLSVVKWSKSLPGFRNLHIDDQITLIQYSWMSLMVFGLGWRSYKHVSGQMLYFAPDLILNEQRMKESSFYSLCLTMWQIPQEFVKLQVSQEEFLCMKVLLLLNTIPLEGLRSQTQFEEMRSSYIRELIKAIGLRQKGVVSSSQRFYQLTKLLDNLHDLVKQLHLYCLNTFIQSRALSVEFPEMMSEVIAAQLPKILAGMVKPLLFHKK
Sequence of Cellular tumor antigen p53 (Homo sapiens) (P04637 whole entry, looked up): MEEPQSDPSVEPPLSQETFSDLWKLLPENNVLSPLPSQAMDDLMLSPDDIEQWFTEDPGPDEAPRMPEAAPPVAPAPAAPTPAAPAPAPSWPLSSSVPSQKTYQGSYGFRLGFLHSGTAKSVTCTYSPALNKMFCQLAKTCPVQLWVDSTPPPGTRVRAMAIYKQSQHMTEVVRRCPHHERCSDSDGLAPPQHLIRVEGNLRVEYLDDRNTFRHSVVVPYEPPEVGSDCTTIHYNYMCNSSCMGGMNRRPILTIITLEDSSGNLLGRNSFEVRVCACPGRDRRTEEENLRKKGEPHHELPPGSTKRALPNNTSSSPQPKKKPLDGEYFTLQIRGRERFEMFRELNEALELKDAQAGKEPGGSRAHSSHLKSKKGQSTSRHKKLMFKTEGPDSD

As to `Cc1ccc(O)c(O)c1`, the AC50 in assay [1] is 40.8 µM (active); in assay [3], 41.5 µM (active); in assay [5], 41 µM (active); in assay [6] it was 66 µM (active); in assay [7] it was 42 µM (active). Besides, the result in assay [2], in [4] and in [8] was inactive.

On to `CC(C)c1nc(N(C)S(C)(=O)=O)nc(-c2ccc(F)cc2)c1/C=C/C(O)CC(O)CC(=O)O` (centres undefined), for which the call in [1], in [2], in [3], in assay [4], in assay [5] and in assay [6] was inactive. Besides, the outcome in assay [7] and in assay [8] was inactive.

For `OCC(O)[C@@H](O)[C@H](O)[C@H](O)CO[C@H]1O[C@H](CO)[C@@H](O)[C@H](O)[C@H]1O` (some centres undefined), the compound was called inactive in assay [1], in assay [2], in assay [3], in assay [4], in assay [5] and in assay [6]. Further, the call in assay [7] and in assay [8] was inactive.

For the compound `Cc1cc(N)c2ccccc2[n+]1CCCCCCCCCC[n+]1c(C)cc(N)c2ccccc21`, the call in assay [1], in assay [2], in assay [3], in [4], in [5] and in assay [6] was inactive. The compound was called inactive in assay [7] and in [8].

For the compound `CCOc1ccccc1O[C@H](c1ccccc1)[C@H]1CNCCO1`, the outcome in assay [1], in assay [2], in assay [3], in [4], in [5] and in assay [6] was inactive. For the same compound, the call in assay [7] and in assay [8] was inactive.

For the compound `CCOC(=O)Oc1c(OC)cc(C(=O)O[C@@H]2C[C@@H]3CN4CCc5c([nH]c6cc(OC)ccc56)[C@H]4C[C@@H]3[C@H](C(=O)OC)[C@H]2OC)cc1OC`, the compound was classed as inactive in assay [1], in [2], in assay [3], in assay [4], in assay [5] and in [6]. Further, the compound was called inactive in assay [7] and in assay [8].

For the compound `CN1CCN(CCCN2c3ccccc3Sc3ccc(C(F)(F)F)cc32)CC1`, the AC50 in assay [1] was 36.4 µM (active); in assay [5], 33.9 µM (active); in assay [8] it was 43.1 µM (active). In addition, the result in assay [2], in assay [3], in [4], in assay [6] and in assay [7] was inactive.

`CCOc1cc(-c2nccc3cc(OC)c(OC)cc23)cc(OCC)c1OCC`: the call in assay [1], in assay [2], in assay [3], in [4], in assay [5] and in assay [6] was inactive. Further, the compound was classed as inactive in assay [7] and in assay [8].

As to `O=C(O)c1cc(=O)[nH]c(=O)[nH]1`, the compound was classed as inactive in [1], in assay [2], in [3], in assay [4], in assay [5] and in assay [6]. In addition, the result in assay [7] and in assay [8] was inactive.

For `COC(=O)C1=C(C)NC(C)=C(C(=O)OCCN2CCN(C(c3ccccc3)c3ccccc3)CC2)C1c1cccc([N+](=O)[O-])c1` (centres undefined), the outcome in assay [1], in assay [2], in assay [3], in assay [4], in assay [5] and in assay [6] was inactive. Further, the call (in [7]; in assay [8]; in the assay with PGR (gene 5241) [9]; in assay [10]; in assay [11]; with PGR (gene 5241) [12]) was inactive. In assay [14], the compound was classed as inactive. Besides, in the assay with PGR (gene 5241) [13], the AC50 was 23 µM (active).

For the compound `C[C@]12O[C@H](C[C@]1(O)CO)n1c3ccccc3c3c4c(c5c6ccccc6n2c5c31)CNC4=O`, the AC50 in assay [1] was 1.06 µM (active); in assay [2], 43.4 nM (active); in [3] it was 1.13 µM (active); in [4], 71.5 nM (active); in [5], 2.24 µM (active); in assay [6], 0.0787 µM (active). Besides, the AC50 in [8] was 0.0528 µM (active). Moreover, the compound was called inactive in assay [7].

One may read the AC50 as the concentration at which the activity in the assay is half-maximal.
